Measurements taken from PubChem BioAssay (NCATS).
Values joined by “and” are separate entries in the source; they are usually repeats but may differ in a detail not shown here. Equal entries are not always repeated. Results filed as inconclusive are left out. Some compounds were tested as several samples or in several runs, with calls that do not always agree. Active and inactive are the calls of the source. Unless noted, calls follow the shape of the dose curve; as a rule, active = well fitted curve in the direction sought with a large enough effect; inconclusive = small, poorly fitted or top-dose-only effect, or another doubt; inactive = no such curve, though single readings can be large; an effect the other way counts as inactive or inconclusive.

What was measured:
[1] = molecular target: Cellular tumor antigen p53 (Homo sapiens) (UniProt P04637); test: Primary qHTS for small molecule compounds that upregulate eGFP-tagged delta133p53alpha (in N-terminal) cells. (AID 2060322); conditions: NCI-H358 eGFP-delta133p53alpha fluorescence, 24 h; activation: hits give high values; also: nearly all actives have a fitted effect of over 75% in size; also: potency is read from the fitted curve at half-maximal effect;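 as to activation: series mostly up to about 56 µM; 0% = DMSO vehicle and 100% = reference activator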
Chain of Cellular tumor antigen p53 (Homo sapiens) (P04637 whole entry, looked up): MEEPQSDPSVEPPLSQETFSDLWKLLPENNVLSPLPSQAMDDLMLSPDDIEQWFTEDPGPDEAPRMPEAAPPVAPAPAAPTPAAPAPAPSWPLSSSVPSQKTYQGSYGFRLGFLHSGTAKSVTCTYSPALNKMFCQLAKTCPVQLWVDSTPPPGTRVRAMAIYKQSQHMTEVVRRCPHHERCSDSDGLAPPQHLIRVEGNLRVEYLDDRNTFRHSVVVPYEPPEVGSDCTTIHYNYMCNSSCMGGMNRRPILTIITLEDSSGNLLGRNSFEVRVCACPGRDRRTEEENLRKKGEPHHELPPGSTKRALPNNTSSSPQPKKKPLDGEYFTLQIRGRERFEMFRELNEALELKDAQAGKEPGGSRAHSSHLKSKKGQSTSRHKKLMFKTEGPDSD
Procedure, shortened: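 NCI-H358 cells pre-induced 24 h with 10 ng/ml doxycycline to express N-terminal eGFP-delta133p53alpha, then dosed 24 h at 37C without doxycycline; fixed, Hoechst-stained, GFP intensity by laser scanning cytometry, normalized to DMSO (0%) and 57.5 uM 5-azacytidine (100%).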

[2] = molecular target: Aldehyde dehydrogenase, mitochondrial (Homo sapiens) (UniProt P05091); test: qHTS for Inhibitors of the Aldehyde Dehydrogenase Family (ALDH2) Primary screen (AID 2061308);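 also: plate controls were vehicle for no effect and reference inhibitor for full effect; nearly all actives have a fitted effect of over 55% in size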
[3] = molecular target: Retinaldehyde dehydrogenase 3 (Homo sapiens) (UniProt P47895); test: qHTS for Inhibitors of the Aldehyde Dehydrogenase Family (ALDH1A3) Validation screen (AID 2061312); also: % is scaled to controls: 0 for no effect and ±100 for the full control effect; nearly all actives have a fitted effect of over 45% in size
[4] = molecular target: Retinaldehyde dehydrogenase 3 (Homo sapiens) (UniProt P47895); test: qHTS for Inhibitors of the Aldehyde Dehydrogenase Family (ALDH1A3) Primary screen (AID 2061315);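 also: plate controls were DMSO vehicle for no effect and reference inhibitor for full effect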
[5] = BET inhibitor-based combinations targeting novel dependencies in MECOM-rearranged (r) AML: SET-2 cell line (AID 2202231); conditions: SET-2 AML cells viability, CellTiter-Glo luminescence, 48 h; viability: hits give low values, concentration not given here; also: nearly all actives have a fitted effect of over 35% in size; also: potency is read from the fitted curve at half-maximal effect;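 as to viability: plate controls were DMSO treated cells for no effect and wells without cells for full effect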
Procedure, shortened: (§1)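 A 48 hr incubation preceded viability reading by CellTiter-Glo, with 15 min room-temperature development. Dose series had 11 points; normalization used DMSO and empty wells; AUC was computed and mean-centered per line as Z-AUC.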

[6] = BET inhibitor-based combinations targeting novel dependencies in MECOM-rearranged (r) AML: OCI-AML3 cell line (AID 2202232); conditions: Potency: OCI-AML3 viability; also: nearly all actives have a fitted effect of over 35% in size; also: potency is read from the fitted curve at half-maximal effect
Procedure, shortened: as §1

[7] = BET inhibitor-based combinations targeting novel dependencies in MECOM-rearranged (r) AML: HNT-34 cell line (AID 2202234); also: nearly all actives have a fitted effect of over 35% in size; also: potency is read from the fitted curve at half-maximal effect
Procedure, shortened: (§2)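 Each compound is tested in an 11-point concentration series against 500 seeded cells/well for 48 hr. The luminescent viability signal is normalized to DMSO and blank wells, then reduced to AUC and a cell-line-centred Z-AUC.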

[8] = BET inhibitor-based combinations targeting novel dependencies in MECOM-rearranged (r) AML: AML-191 cell line (AID 2202236; also: nearly all actives have a fitted effect of over 35% in size; also: potency is read from the fitted curve at half-maximal effect)
Procedure, shortened: as §1

[9] = qHTS for Inhibitors of the Aldehyde Dehydrogenase Family (ALDH1A2, ALDH1A3, ALDH2, ALDH3A1) (AID 2061307); also: test system not described further here; potency is read from the fitted curve at half-maximal effect; nearly all actives have a fitted effect of over 50% in size
[10] = molecular target: Retinaldehyde dehydrogenase 3 (Homo sapiens) (UniProt P47895); test: qHTS for Inhibitors of the Aldehyde Dehydrogenase Family (ALDH1A3) Confirmatory screens (AID 2061311); also: potency is read from the fitted curve at half-maximal effect; nearly all actives have a fitted effect of over 60% in size
[11] = molecular target: Retinal dehydrogenase 2 (Homo sapiens) (UniProt O94788); test: qHTS for Inhibitors of the Aldehyde Dehydrogenase Family (ALDH1A2) Confirmation screens (AID 2061314); also: potency is read from the fitted curve at half-maximal effect; nearly all actives have a fitted effect of over 65% in size
[12] = molecular target: Aldehyde dehydrogenase 1A1 (Homo sapiens) (UniProt P00352); test: qHTS for Inhibitors of the Aldehyde Dehydrogenase Family (ALDH1A1) Confirmatory screens (AID 2061316); also: potency is read from the fitted curve at half-maximal effect; nearly all actives have a fitted effect of over 65% in size
[13] = BET inhibitor-based combinations targeting novel dependencies in MECOM-rearranged (r) AML: MV-4-11 cell line (AID 2202233); also: nearly all actives have a fitted effect of over 45% in size; also: potency is read from the fitted curve at half-maximal effect
Procedure, shortened: as §2

[14] = BET inhibitor-based combinations targeting novel dependencies in MECOM-rearranged (r) AML: AML-194 cell line (AID 2202237; also: nearly all actives have a fitted effect of over 40% in size; also: potency is read from the fitted curve at half-maximal effect)
Procedure, shortened: as §1

[15] = molecular target: Aldehyde dehydrogenase, mitochondrial (Homo sapiens) (UniProt P05091); test: qHTS for Inhibitors of the Aldehyde Dehydrogenase Family (ALDH2) Validation screens (AID 2061302; active = well fitted inhibition curve with a large enough effect; title and protocol of this record describe different tests; also: potency is read from the fitted curve at half-maximal effect)
[16] = BET inhibitor-based combinations targeting novel dependencies in MECOM-rearranged (r) AML: UCSD-AML1 cell line (AID 2202235); also: nearly all actives have a fitted effect of over 40% in size; also: potency is read from the fitted curve at half-maximal effect
Procedure, shortened: as §2

Cc1cc(Nc2nc(N[C@@H](C)c3ncc(F)cn3)ncc2Cl)n[nH]1
inactive: activation [1] -0.181% and 24.8% | Potency [2] | Potency [3] | Potency [4]
active: Potency [1] 21.7 µM | Potency [5] 1.48 µM | Potency [6] 1.32 µM | Potency [7] 2.63 µM | Potency [8] 0.132 µM

Cc1coc2c1C(=O)C(=O)c1c-2ccc2c(C)cccc12
inactive: activation [1] 9.22%
active: Potency [1] 13.5 µM | Potency [9] 4.49 µM | Potency [10] 12.7 µM | Potency [11] 11.3 µM | Potency [12] 3.57 µM

CC1(O)CC(c2nc(-c3ccc4ccc(-c5ccccc5)nc4c3)c3c(N)nccn23)C1 (stereo not given)
active: Potency [1] 24.3 µM
inactive: activation [1] 34.8% | Potency [2] | Potency [4] | viability [5] 83.7% | Potency [6] | Potency [13] | Potency [8] | Potency [14]

COc1cc2nc(N3CCCN(C)CC3)nc(NC3CCN(Cc4ccccc4)CC3)c2cc1OC
inactive: activation [1] -2.51% | Potency [15]
active: Potency [1] 30.6 µM | Potency [5] 18.6 µM | Potency [6] 8.33 µM | Potency [13] 6.61 µM | Potency [7] 7.42 µM | Potency [16] 6.61 µM | Potency [8] 14.8 µM

CCNC(=O)Nc1ccc2ncc(Nc3ccc(C)cc3)nc2n1
active: Potency [1] 30.1 µM
inactive: activation [1] -1.61% | Potency [2] | Potency [4]

O=C(O)c1ccc2c(c1)nc(Nc1cccc(Cl)c1)c1ccncc12
active: Potency [1] 23.9 µM | Potency [13] 3.32 µM | Potency [7] 2.63 µM | Potency [16] 5.9 µM | Potency [8] 7.42 µM | Potency [14] 7.42 µM
inactive: activation [1] 37.3% | Potency [2] | Potency [4]

CN1c2ccccc2C(=O)N2CCc3c([nH]c4ccccc34)C21 (stereo not given)
active: Potency [1] 2.69 µM | Potency [5] 5.25 µM | Potency [6] 2.95 µM | Potency [13] 3.32 µM | Potency [7] 1.86 µM | Potency [16] 1.66 µM | Potency [8] 1.32 µM | Potency [14] 1.32 µM
inactive: activation [1] -3.8% | Potency [2] | Potency [4]

Cc1ccnc(NS(=O)(=O)c2ccc(NC(=O)Nc3ccc(S(=O)(=O)Nc4nccc(C)n4)cc3)cc2)n1
active: Potency [1] 9.68 µM
inactive: activation [1] 21% | Potency [2] | Potency [4] | viability [5] 112% | Potency [13] | Potency [7] | Potency [16] | Potency [8] | Potency [14]

Cn1c2ccccc2c2c3c(c4c5ccccc5n(CCC#N)c4c21)CNC3=O
active: Potency [1] 16.9 µM | Potency [13] 0.417 µM | Potency [7] 3.32 µM | Potency [16] 8.33 µM | Potency [8] 3.32 µM | Potency [14] 4.68 µM
inactive: activation [1] -13.5% | Potency [2] | Potency [4]

CCOC(=O)Nc1ccc(NCc2ccc(F)cc2)nc1N
inactive: activation [1] -4.52% and 42.2% | viability [5] 107% | Potency [7] | Potency [16] | Potency [8] | Potency [14]
active: Potency [1] 2.19 µM | Potency [15] 5.01 µM

Cc1cc(C)c(CNC(=O)c2cc(-c3ccc(CN4CCOCC4)cc3)cc3c2cnn3C2CCCC2)c(=O)[nH]1
active: Potency [1] 4.31 µM | Potency [13] 29.5 µM
inactive: activation [1] 7.64% | Potency [2] | Potency [4]

Cc1cn(-c2cc(NC(=O)c3ccc(C)c(Nc4nccc(-c5cccnc5)n4)c3)cc(C(F)(F)F)c2)cn1
inactive: activation [1] 12.7% | Potency [2] | Potency [4]
active: Potency [1] 30.1 µM | Potency [6] 1.18 µM | Potency [13] 1.86 µM | Potency [7] 0.0295 µM

COc1cc2nccc(Oc3ccc(NC(=O)C4(C(=O)Nc5ccc(F)cc5)CC4)cc3)c2cc1OC
active: Potency [1] 38.5 µM | Potency [13] 0.0166 µM | Potency [7] 2.95 µM
inactive: activation [1] 11.6% | Potency [2] | Potency [4]

NS(=O)(=O)NCCNc1nonc1C(=Nc1ccc(F)c(Br)c1)NO
inactive: activation [1] -6.33% and -3% | Potency [2] | Potency [4] | viability [5] 106% | Potency [6] | Potency [13] | Potency [7] | Potency [16] | Potency [8] | Potency [14]
active: Potency [1] 2.16 µM

Cc1nc(N)sc1-c1ccnc(Nc2ccc(N3CCOCC3)cc2)n1
active: Potency [1] 26.9 µM | Potency [5] 5.25 µM | Potency [13] 0.186 µM | Potency [7] 2.35 µM | Potency [16] 0.833 µM | Potency [8] 7.42 µM | Potency [14] 4.17 µM
inactive: activation [1] -1.52% | Potency [2]

CN1CCN(CCOc2cc(OC3CCOCC3)c3c(Nc4c(Cl)ccc5c4OCO5)ncnc3c2)CC1
inactive: activation [1] -8.11% | Potency [2] | Potency [3] | Potency [4]
active: Potency [1] 12.2 µM | Potency [13] 13.2 µM | Potency [7] 1.32 µM | Potency [8] 18.6 µM | Potency [14] 23.5 µM

COc1cc(N2CCC(N3CCN(C)CC3)CC2)ccc1Nc1ncc(Cl)c(Nc2ccccc2S(=O)(=O)C(C)C)n1
active: Potency [1] 30.1 µM | Potency [5] 18.6 µM | Potency [6] 2.63 µM | Potency [13] 0.468 µM | Potency [7] 16.6 µM | Potency [16] 2.95 µM | Potency [14] 16.6 µM
inactive: activation [1] 16.9% | Potency [2]
